Measured values from PubChem BioAssay (Tox21).
Values without a mark were called inactive. Inconclusive results are not listed. Entries that show only a call come without a potency. Active and inactive are the calls of the source. Unless noted, calls follow the shape of the full dose curve.

Experiments:
[1] = Nuclear factor erythroid 2-related factor 2/antioxidant responsive element (Nrf2/ARE) small molecule agonists: qHTS cell viability counter screen in human keratinocytes (AID 1919968; active = well fitted curve in the direction sought with a large enough effect in the repeat runs; an effect the other way counts as inactive or inconclusive; also: nearly all actives have a fitted effect of over 55% in size; also: potency is read from the fitted curve at half-maximal effect)
Method in brief: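 KeratinoSens cells (HaCaT keratinocytes stably carrying an ARE-luciferase reporter) were seeded at 1,500 cells/well and rested 5 h at 37 C/5% CO2. They were then exposed to compounds in DMSO for 23 h. Viability was read by CellTiter-Fluor fluorescence after 1 h.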

[2] = biological target: Gonadotropin-releasing hormone receptor (Homo sapiens) (UniProt P30968); assay: Human gonadotropin-releasing hormone receptor (GnRHR) small molecule agonists, calcium flux assay in GnRHR-HEK293 cells (AID 1920063); also: nearly all actives have a fitted effect of over 35% in size
Gonadotropin-releasing hormone receptor (Homo sapiens), sequence (P30968 whole entry, looked up): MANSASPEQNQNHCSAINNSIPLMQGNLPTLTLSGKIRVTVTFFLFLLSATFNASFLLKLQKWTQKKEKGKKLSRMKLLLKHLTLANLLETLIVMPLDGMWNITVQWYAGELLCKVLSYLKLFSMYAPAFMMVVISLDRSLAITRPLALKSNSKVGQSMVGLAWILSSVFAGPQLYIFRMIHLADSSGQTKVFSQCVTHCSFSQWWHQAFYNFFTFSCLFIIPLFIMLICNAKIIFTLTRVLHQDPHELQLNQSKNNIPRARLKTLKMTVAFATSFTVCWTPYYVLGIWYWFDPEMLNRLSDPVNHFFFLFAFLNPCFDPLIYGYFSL
Method in brief: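 HEK293 cells stably expressing human GnRHR were plated 18 h at 37 °C, loaded with calcium dye 1 h at 37 °C, then given compound in agonist mode; fluorescence (Ex/Em 480/540) read kinetically for 3 min at 1 s intervals.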

[3] = biological target: KiSS-1 receptor (Homo sapiens) (UniProt Q969F8); assay: Human kisspeptin (KISS1R) small molecule agonists, calcium flux assay in KISS1R-HEK293 cells (AID 1920064; active = well fitted curve in the direction sought with a large enough effect in the repeat runs; an effect the other way counts as inactive or inconclusive)
KiSS-1 receptor (Homo sapiens), sequence (Q969F8 whole entry, looked up): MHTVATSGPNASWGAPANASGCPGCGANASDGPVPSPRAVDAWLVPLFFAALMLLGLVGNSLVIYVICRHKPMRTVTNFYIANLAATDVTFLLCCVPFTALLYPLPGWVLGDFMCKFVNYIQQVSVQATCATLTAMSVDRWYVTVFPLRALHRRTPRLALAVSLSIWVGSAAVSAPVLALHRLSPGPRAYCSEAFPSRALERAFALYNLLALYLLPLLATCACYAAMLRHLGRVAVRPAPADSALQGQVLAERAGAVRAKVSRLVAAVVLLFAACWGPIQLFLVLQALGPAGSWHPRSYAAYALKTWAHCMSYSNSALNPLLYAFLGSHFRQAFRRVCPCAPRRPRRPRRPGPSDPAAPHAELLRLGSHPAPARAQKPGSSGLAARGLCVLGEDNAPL
Method in brief: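 HEK293 cells stably expressing human KISS1R were plated 18 h at 37 °C, loaded with calcium dye for 1 h at 37 °C, then given compound by pin tool. Fluorescence (Ex/Em 480/540) was read kinetically for 3 min.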

[4] = G protein-coupled receptor (GPCR) small molecule agonists, calcium flux assay: HEK293 wild type cell line counter screen (AID 1920065)
Method in brief: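 Cells were plated and cultured 18 h at 37 C/5% CO2, then loaded with calcium dye for 1 h at 37 C. Compounds in DMSO were pin-transferred in agonist mode, and fluorescence (Ex/Em 480/540) was read kinetically for 3 min at 1 s intervals.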

[5] = p53 small molecule agonists, cell-based qHTS assay with human liver microsomes (AID 1963577);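 also: p53 response element beta-lactamase reporter cells with liver microsomes plus NADPH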
Method in brief: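 Reporter activation was measured by LiveBLAzer fluorescence intensity in p53RE-bla cells, which had been exposed to compounds for 16 h at 37 C alongside 0.5 mg/mL human liver microsomes and 0.5 mg/mL NADPH (final concentrations).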

[6] = p53 small molecule agonists, cell-based qHTS assay with rat liver microsomes (AID 1963578)
Method in brief: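 Compound in DMSO added to p53RE-bla cells 5 h post-plating; rat microsomes/NADPH 0.5 mg/mL final; 16 h, 37 C; LiveBLAzer 2 h RT.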

[7] = p53 small molecule agonists, cell-based qHTS assay with human liver microsomes: qHTS cell viability counter screen (AID 1963579); also: nearly all actives have a fitted effect of over 45% in size
Method in brief: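 HLM-supplemented (0.5 mg/mL final) and NADPH-supplemented (0.5 mg/mL final) p53RE-bla cultures, 4,000 cells per well, were dosed with compounds in DMSO for 16 h at 37 C; luminescent ATP detection (CellTiter-Glo, 30 min, room temperature) quantified surviving cells.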

[8] = p53 small molecule agonists, cell-based qHTS assay with rat liver microsomes: qHTS cell viability counter screen (AID 1963580); also: nearly all actives have a fitted effect of over 45% in size
Method in brief: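 HCT-116 p53RE-bla, 4,000 cells/well, 5 h pre-incubation; cpd + rat liver microsomes 0.5 mg/mL + NADPH 0.5 mg/mL (final); 16 h, 37 C; CellTiter-Glo, 30 min RT; luminescence.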

[9] = p53 small molecule agonists, cell-based qHTS assay: qHTS cell viability counter screen (AID 1963581); also: nearly all actives have a fitted effect of over 45% in size
Method in brief: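 p53RE-bla HCT-116 cells were exposed to compounds for 16 h at 37 C; after the beta-lactamase FRET read in the same wells, CellTiter-Glo was added and luminescence (intracellular ATP) read after 30 min at room temperature.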

[10] = p53 small molecule agonists, cell-based qHTS assay (AID 1963582; active = well fitted activation curve with a large enough effect in the signal ratio in the repeat runs, not every such curve was filed as active; the % refers to the signal ratio)
Method in brief: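 p53RE-bla beta-lactamase reporter cells rested 5 h at 37 C/5% CO2, then received compounds in DMSO by pin transfer and were incubated 16 h at 37 C. LiveBLAzer B/G FRET substrate was loaded for 2 h at room temperature before fluorescence reading.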

[11] = biological target: 5-hydroxytryptamine receptor 2A (Homo sapiens) (UniProt P28223); assay: 5-hydroxytryptamine receptor 2A (HTR2A) small molecule antagonists, cell-based qHTS assay (AID 1963586); also: nearly all actives have a fitted effect of over 45% in size
5-hydroxytryptamine receptor 2A (Homo sapiens), sequence (P28223 whole entry, looked up): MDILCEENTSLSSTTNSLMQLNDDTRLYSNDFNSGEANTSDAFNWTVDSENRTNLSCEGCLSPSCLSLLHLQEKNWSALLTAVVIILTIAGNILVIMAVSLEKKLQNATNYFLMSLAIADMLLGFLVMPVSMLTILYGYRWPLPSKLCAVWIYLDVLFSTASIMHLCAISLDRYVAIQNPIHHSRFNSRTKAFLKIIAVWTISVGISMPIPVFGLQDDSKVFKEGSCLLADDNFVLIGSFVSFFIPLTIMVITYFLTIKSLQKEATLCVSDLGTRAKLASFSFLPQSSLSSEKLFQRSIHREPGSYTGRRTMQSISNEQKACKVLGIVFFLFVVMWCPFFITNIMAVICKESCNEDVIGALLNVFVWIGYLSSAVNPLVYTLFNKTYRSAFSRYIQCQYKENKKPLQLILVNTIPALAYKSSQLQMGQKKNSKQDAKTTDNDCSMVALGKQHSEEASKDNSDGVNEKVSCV
Method in brief: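 Antagonist-mode intracellular calcium assay: DOI (4 nM) added after 5 min compound pre-incubation at room temperature to dye-loaded HTR2A-CHO cells. Fluorescence followed for 3 min, sampled every second.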

[12] = biological target: Muscarinic acetylcholine receptor M1 (Homo sapiens) (UniProt P11229); assay: Cholinergic receptor muscarinic 1 (CHRM1) small molecule antagonists, cell-based qHTS assay (AID 1963588); also: nearly all actives have a fitted effect of over 40% in size
Muscarinic acetylcholine receptor M1 (Homo sapiens), sequence (P11229 whole entry, looked up): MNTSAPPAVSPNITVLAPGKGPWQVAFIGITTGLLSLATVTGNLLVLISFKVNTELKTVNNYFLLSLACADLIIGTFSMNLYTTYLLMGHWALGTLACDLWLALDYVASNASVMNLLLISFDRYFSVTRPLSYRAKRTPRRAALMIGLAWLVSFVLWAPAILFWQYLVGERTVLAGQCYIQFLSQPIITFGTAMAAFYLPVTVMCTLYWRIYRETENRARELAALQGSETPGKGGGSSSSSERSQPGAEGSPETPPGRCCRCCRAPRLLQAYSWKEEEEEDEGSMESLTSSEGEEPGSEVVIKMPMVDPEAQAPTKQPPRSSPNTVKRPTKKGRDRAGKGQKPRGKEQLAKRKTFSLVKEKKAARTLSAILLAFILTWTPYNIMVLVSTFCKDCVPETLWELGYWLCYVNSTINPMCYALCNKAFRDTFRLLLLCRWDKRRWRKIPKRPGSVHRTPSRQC
Method in brief: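 CHRM1-CHO calcium-flux assay, antagonist mode. Cells were seeded 18 h, dye-loaded 1 h at 37 C and given compound for 5 min at RT, then acetylcholine was added at 50nM. FDSS fluorescence was read 3 min; 15 concentrations, three runs.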

[13] = biological target: Muscarinic acetylcholine receptor M1 (Homo sapiens) (UniProt P11229); assay: Cholinergic receptor muscarinic 1 (CHRM1) small molecule agonists, cell-based qHTS assay (AID 1963589); also: nearly all actives have a fitted effect of over 35% in size
Method in brief: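 CHO cells stably expressing human CHRM1, seeded 18 h at 37 C/5% CO2, dye-loaded 1 h at 37 C, then given compound in agonist mode; intracellular calcium fluorescence read kinetically at 1 s intervals. Fifteen concentrations, three independent runs.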

[14] = biological target: Beta-2 adrenergic receptor (Homo sapiens) (UniProt P07550); assay: Adrenergic beta2 receptor (ADRB2) small molecule agonists, cell-based qHTS assay (AID 1963593);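 also: CHO cells stably overexpressing human ADRB2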
Beta-2 adrenergic receptor (Homo sapiens), sequence (P07550 whole entry, looked up): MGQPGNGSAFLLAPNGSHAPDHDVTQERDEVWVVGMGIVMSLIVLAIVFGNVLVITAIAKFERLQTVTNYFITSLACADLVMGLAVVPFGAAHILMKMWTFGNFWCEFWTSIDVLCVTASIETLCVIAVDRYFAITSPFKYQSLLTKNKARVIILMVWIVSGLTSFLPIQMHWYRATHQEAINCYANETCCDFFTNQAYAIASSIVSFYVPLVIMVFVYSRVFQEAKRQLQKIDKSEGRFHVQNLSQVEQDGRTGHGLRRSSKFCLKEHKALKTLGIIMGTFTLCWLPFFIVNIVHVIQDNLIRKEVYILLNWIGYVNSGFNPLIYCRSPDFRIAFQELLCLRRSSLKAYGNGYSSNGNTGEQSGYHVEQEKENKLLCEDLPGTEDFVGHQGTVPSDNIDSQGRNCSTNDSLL
Method in brief: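 CHO cells stably over-expressing ADRB2 were plated overnight at 37C, then dosed with compounds plus a stimulation mix containing 100uM IBMX and 25uM Ro-20-1724 for 0.5hr at room temperature. cAMP was measured by HTRF competition, 1hr.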

[15] = biological target: D(2) dopamine receptor (Homo sapiens) (UniProt P14416); assay: Dopamine D2 receptor (DRD2) small molecule antagonists, cell-based qHTS assay (AID 1963595; active = well fitted inhibition curve with a large enough effect in the signal ratio in the repeat runs, with a control signal flat; the % refers to the signal ratio)
D(2) dopamine receptor (Homo sapiens), sequence (P14416 whole entry, looked up): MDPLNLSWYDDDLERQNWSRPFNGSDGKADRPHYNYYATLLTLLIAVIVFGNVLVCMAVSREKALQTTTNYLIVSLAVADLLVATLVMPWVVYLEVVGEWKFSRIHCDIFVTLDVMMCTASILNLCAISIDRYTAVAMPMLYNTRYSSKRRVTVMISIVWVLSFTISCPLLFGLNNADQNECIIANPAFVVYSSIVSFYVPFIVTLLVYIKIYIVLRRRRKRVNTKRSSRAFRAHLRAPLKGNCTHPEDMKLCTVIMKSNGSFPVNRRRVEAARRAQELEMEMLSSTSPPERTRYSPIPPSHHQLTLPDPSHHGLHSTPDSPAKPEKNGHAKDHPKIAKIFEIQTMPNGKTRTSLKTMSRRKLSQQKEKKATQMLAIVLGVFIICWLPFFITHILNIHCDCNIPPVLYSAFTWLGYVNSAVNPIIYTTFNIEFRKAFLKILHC
Method in brief: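 Antagonism was scored as restored cAMP in HEK293-DRD2 cells. These cells were stimulated with 200 nM NKH477 and 12 nM quinpirole for 30 min at room temperature, in the presence of 0.1 mM Ro20-1724.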

[16] = biological target: 5-hydroxytryptamine receptor 2A (Homo sapiens) (UniProt P28223); assay: 5-hydroxytryptamine receptor 2A (HTR2A) small molecule agonists, cell-based qHTS assay (AID 1963587); also: nearly all actives have a fitted effect of over 30% in size
Method in brief: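 Kinetic calcium-flux fluorescence (2 min, 1 sec intervals) after compound addition in agonist mode. HTR2A-CHO cells were cultured 18 h, then dye-loaded 1 h at 37 C.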

[17] = cAMP Responsive Elements (CRE) small molecule antagonists, cell-based qHTS assay (AID 1963591; active = well fitted inhibition curve with a large enough effect in the signal ratio in the repeat runs, not every such curve was filed as active; the % refers to the signal ratio)
Method in brief: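 CRE-bla HEK293T cells were plated 18 h at 37 °C/5% CO2, pinned with compound in DMSO, then stimulated with NKH477 at 0.25 uM final for 3 h. LiveBLAzer B/G FRET substrate was added and plates incubated 2 h at room temperature.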

[18] = biological target: Beta-2 adrenergic receptor (Homo sapiens) (UniProt P07550); assay: Adrenergic beta2 receptor (ADRB2) small molecule antagonists, cell-based qHTS assay (AID 1963592); also: series mostly up to about 92 µM; nearly all actives have a fitted effect of over 50% in size
Method in brief: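 Cells (CHO, stable ADRB2 overexpression) incubated 18-20hr at 37C; compounds added from DMSO; agonist mix (1nM isoproterenol, 100uM IBMX, 25uM Ro-20-1724) added; 0.5hr RT; d2-cAMP and anti-cAMP-cryptate added; 1hr RT; 665/615 nm read.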

[19] = cAMP Responsive Elements (CRE) small molecule agonists, cell-based qHTS assay (AID 1963590)
Method in brief: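 CRE-bla HEK 293T cells in DMEM with 10% dialyzed FBS, NEAA, pyruvate and 25 mM HEPES were plated 18 h at 37 C/5% CO2, then exposed to compounds in DMSO for 3 h before LiveBLAzer B/G FRET substrate addition.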

[20] = biological target: D(2) dopamine receptor (Homo sapiens) (UniProt P14416); assay: Dopamine D2 receptor (DRD2) small molecule agonists, cell-based qHTS assay (AID 1963594); also: nearly all actives have a fitted effect of over 35% in size
Method in brief: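 cAMP accumulation in DRD2-HEK293 cells measured by HTRF after 1 h detection; compounds added 10 min before NKH477 (200nM […]) forskolin-analogue stimulation, 30 min at room temperature, with Ro20-1724 present at 0.1 mM final.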

Row | SMILES | Potency [1] | Potency [2] | outcome [3] | outcome [4] | Potency [5] | Potency [6] | Potency [7] | Potency [8] | Potency [9] | Potency [10] | Potency [11] | Potency [12] | Potency [13] | Potency [14] | Potency [15] | Potency [16] | Potency [17] | Potency [18] | Potency [19] | Potency [20]
1 | C[C@@H]1CN(CCCn2c3ccccc3c3ccccc32)C[C@H](C)N1 | 26.6 µM (active) | inactive | inactive | inactive | inactive | inactive | inactive | inactive | inactive | inactive | inactive | inactive | inactive | inactive | inactive | – | – | – | – | –
2 | O=C(OCCCCCOC(=O)c1ccccc1)c1ccccc1 | inactive | – | – | inactive | – | inactive | inactive | inactive | inactive | inactive | inactive | inactive | inactive | inactive | inactive | inactive | inactive | inactive | – | –
3 | NC(CS)C(=O)O (centres undefined) | inactive | inactive | inactive | inactive | inactive | inactive | inactive | inactive | inactive | inactive | inactive | inactive | inactive | – | inactive | inactive | inactive | inactive | inactive | inactive
4 | O[C@@H]1CO[C@H]2[C@@H]1OC[C@@H]2O | inactive | – | – | inactive | inactive | – | inactive | inactive | inactive | inactive | – | inactive | inactive | inactive | inactive | inactive | inactive | inactive | inactive | inactive
5 | Cc1ccc2oc(CN(Cc3ccccc3)C(=O)Nc3c(F)cc(F)cc3F)c(-c3ccc(Cl)cc3)c2c1 | inactive | inactive | inactive | inactive | inactive | inactive | inactive | inactive | inactive | inactive | inactive | – | – | inactive | inactive | inactive | inactive | – | – | inactive
6 | CCc1cccc(CC)c1NC(=O)CN(CC(=O)O)CC(=O)O | inactive | inactive | inactive | inactive | inactive | inactive | inactive | inactive | inactive | inactive | inactive | inactive | inactive | – | inactive | inactive | inactive | inactive | inactive | inactive
7 | O=S(=O)(c1ccccc1)c1ccc(Cl)cc1 | inactive | inactive | inactive | inactive | inactive | inactive | inactive | inactive | inactive | inactive | inactive | – | inactive | – | – | inactive | inactive | – | inactive | inactive
8 | CC(=O)Nc1ccc(C)cc1C | inactive | inactive | inactive | inactive | inactive | inactive | inactive | inactive | inactive | inactive | inactive | – | inactive | – | inactive | inactive | inactive | inactive | inactive | inactive
